Measurements published in PubChem BioAssay (Tox21).
Inconclusive results are not listed. Activity calls are given as the source filed them. Unless noted, the call rests on the fitted dose curve; in most records, active means well fitted curve in the direction sought with a large enough effect in the repeat runs; inconclusive means weak or mixed curves; inactive means no such curve, though single readings can be large; an effect the other way counts as inactive or inconclusive.

Assays:
[1] = qHTS assay to identify aromatase inhibitors - cell viability counter screen (AID 743084);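 further: cells stimulated with testosterone during compound exposure; nearly all actives have a fitted effect of over 55% in size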
[2] = target: Aryl hydrocarbon receptor (Homo sapiens) (UniProt P35869); experiment: qHTS assay to identify small molecule that activate the aryl hydrocarbon receptor (AhR) signaling pathway (AID 743085); further: nearly all actives have a fitted effect of over 15% in size; further: potency means the concentration at half of the fitted maximal effect;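 on activation: HG2L7.5c1 human HepG2 liver cells with stably integrated DRE-driven firefly reporter; series mostly up to about 70 µM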
Aryl hydrocarbon receptor (Homo sapiens), sequence (P35869 whole entry, looked up): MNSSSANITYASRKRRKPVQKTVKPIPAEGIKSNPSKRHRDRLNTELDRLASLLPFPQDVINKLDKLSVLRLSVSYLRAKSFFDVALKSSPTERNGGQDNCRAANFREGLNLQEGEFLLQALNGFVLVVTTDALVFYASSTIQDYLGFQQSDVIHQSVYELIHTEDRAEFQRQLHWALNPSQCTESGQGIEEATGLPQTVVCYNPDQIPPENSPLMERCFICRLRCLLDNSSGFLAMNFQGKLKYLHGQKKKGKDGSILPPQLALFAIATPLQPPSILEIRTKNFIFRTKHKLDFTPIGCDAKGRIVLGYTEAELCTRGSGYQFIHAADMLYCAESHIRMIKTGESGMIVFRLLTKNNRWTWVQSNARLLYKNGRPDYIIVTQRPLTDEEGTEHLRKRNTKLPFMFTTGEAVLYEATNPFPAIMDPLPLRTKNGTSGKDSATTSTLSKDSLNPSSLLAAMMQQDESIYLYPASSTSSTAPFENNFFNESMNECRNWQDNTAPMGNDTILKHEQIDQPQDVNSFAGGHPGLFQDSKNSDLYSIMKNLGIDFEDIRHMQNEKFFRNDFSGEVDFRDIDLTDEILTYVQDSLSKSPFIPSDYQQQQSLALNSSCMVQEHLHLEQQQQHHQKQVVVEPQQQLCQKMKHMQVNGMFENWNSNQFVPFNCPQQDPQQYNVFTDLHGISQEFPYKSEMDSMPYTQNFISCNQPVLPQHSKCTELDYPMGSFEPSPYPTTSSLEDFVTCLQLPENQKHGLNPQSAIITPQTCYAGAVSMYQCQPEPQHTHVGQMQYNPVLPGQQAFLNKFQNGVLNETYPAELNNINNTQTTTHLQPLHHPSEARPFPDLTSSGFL
Summary of the method: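 HepG2 cells stably carrying a 20-DRE firefly luciferase reporter (HG2L7.5c1) treated with compound for 24 hr at 37C. Luciferase read by ONE-Glo luminescence, with CellTiter-Fluor viability read first.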

[3] = qHTS assay to identify small molecule that activate the aryl hydrocarbon receptor (AhR) signaling pathway - cell viability counter screen (AID 743086);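 further: HepG2 liver cells carrying the AhR DRE luciferase reporter; series mostly up to about 70 µM; nearly all actives have a fitted effect of over 45% in size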
Summary of the method: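 HepG2-AhR-luc (HG2L7.5c1) cells, 4000/well, were preincubated 5 h at 37C, exposed to compound in qHTS format for 24 hr at 37C, then given CellTiter-Fluor for 30 min; viability was read as fluorescence in the reporter wells.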

[4] = target: Peroxisome proliferator-activated receptor gamma (Homo sapiens) (UniProt P37231); experiment: qHTS assay to identify small molecule agonists of the peroxisome proliferator-activated receptor gamma (PPARg) signaling pathway (AID 743094; active means well fitted activation curve with a large enough effect in the signal ratio in the repeat runs, not every such curve was filed as active; the % refers to the signal ratio)
Peroxisome proliferator-activated receptor gamma (Homo sapiens), sequence (P37231 whole entry, looked up): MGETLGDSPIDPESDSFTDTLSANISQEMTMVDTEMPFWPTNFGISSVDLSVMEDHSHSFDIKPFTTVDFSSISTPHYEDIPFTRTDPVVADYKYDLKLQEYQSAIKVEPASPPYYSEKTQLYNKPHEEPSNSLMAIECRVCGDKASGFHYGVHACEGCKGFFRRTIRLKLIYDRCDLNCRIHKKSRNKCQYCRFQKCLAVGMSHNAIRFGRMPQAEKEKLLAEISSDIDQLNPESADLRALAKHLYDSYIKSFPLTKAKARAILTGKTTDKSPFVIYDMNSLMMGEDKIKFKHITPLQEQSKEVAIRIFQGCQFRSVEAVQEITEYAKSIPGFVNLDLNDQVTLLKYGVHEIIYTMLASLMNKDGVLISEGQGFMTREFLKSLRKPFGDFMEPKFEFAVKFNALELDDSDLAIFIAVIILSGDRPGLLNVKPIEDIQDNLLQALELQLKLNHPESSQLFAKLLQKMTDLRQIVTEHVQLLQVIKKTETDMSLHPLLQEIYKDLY
Summary of the method: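 Compounds dissolved in DMSO were added to PPARg UAS-bla HEK293H cells for 17 h at 37C, and reporter expression was quantified by fluorescence intensity after 1 h with LiveBLAzer B/G FRET substrate.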

[5] = target: Peroxisome proliferator-activated receptor gamma (Homo sapiens) (UniProt P37231); experiment: qHTS assay to identify small molecule antagonists of the peroxisome proliferator-activated receptor gamma (PPARg) signaling pathway (AID 743191; calls by dose curve; further: series mostly up to about 63 µM; nearly all actives have a fitted effect of over 30% in size)
Summary of the method: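 GeneBLAzer PPARg UAS-bla HEK293H cells carrying a UAS-driven beta-lactamase reporter were plated at 3000 cells/well, preincubated 5 h at 37C, then given compound for 17 h at 37C; LiveBLAzer B/G FRET substrate was read after 1 h at room temperature.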

[6] = qHTS assay to identify small molecule antagonists of the peroxisome proliferator-activated receptor gamma (PPARg) signaling pathway - cell viability counter screen (AID 743194); further: nearly all actives have a fitted effect of over 55% in size
Summary of the method: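 PPARg-UAS-bla HEK293H cells were plated, rested 5 h at 37 C, then treated with compounds plus rosiglitazone (50 nM final) for 17 h at 37 C; viability was then read by CellTiter-Glo luminescence after 30 min at room temperature.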

[7] = qHTS assay for small molecule agonists of the antioxidant response element (ARE) signaling pathway (AID 743202; active means well fitted activation curve with a large enough effect in the signal ratio in the repeat runs, not every such curve was filed as active; the % refers to the signal ratio)
Summary of the method: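 Compounds delivered in DMSO to ARE-bla HepG2 cells (2,000 cells/well, pre-incubated 5 h) and left 16 h at 37 C. LiveBLAzer B/G FRET substrate then added for 2 h at RT before fluorescence reading.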

[8] = qHTS assay for small molecule agonists of the antioxidant response element (ARE) signaling pathway - cell viability counter screen (AID 743203; calls by dose curve; further: nearly all actives have a fitted effect of over 55% in size)
Summary of the method: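 Following 16 hrs of compound treatment at 37C, HepG2 cells with an ARE-controlled beta-lactamase gene were lysed with CellTiter-Glo. Luminescence was read after 30 min at room temperature.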

[9] = qHTS assay for small molecule activators of the heat shock response signaling pathway - cell viability counter screen (AID 743209); further: nearly all actives have a fitted effect of over 50% in size
Summary of the method: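 Readout: CellTiter-Glo luminescence, 30 min at room temperature. System: HSE-bla HeLa cells, 1500/well, plated overnight. Treatment: compounds in DMSO, 5 h at 37 C.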

[10] = qHTS assay for small molecule activators of the heat shock response signaling pathway (AID 743210; active means well fitted activation curve with a large enough effect in the signal ratio in the repeat runs, with a control signal flat, not every such curve was filed as active; the % refers to the signal ratio;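 further: HeLa cells with beta-lactamase reporter driven by heat shock elements; series mostly up to about 63 µM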)
Summary of the method: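 Reporter gene assay: HeLa cells stably bearing an HSE-bla construct, compound treatment 5 h at 37 C, LiveBLAzer substrate 2.5 h at RT, fluorescence intensity.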

[11] = qHTS assay to identify small molecule agonists of the peroxisome proliferator-activated receptor delta (PPARd) signaling pathway - cell viability counter screen (AID 743211); further: nearly all actives have a fitted effect of over 55% in size
Summary of the method: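 PPARd-bla HEK293H cells (3000/well) were pre-incubated 5 h at 37 C, then exposed to compound for 17 h at 37 C. After 2 h with LiveBLAzer substrate, CellTiter-Glo was added to the same wells; luminescence read after 30 min at room temperature.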

[12] = target: Peroxisome proliferator-activated receptor delta (Homo sapiens) (UniProt Q03181); experiment: qHTS assay to identify small molecule agonists of the peroxisome proliferator-activated receptor delta (PPARd) signaling pathway (AID 743212; calls by dose curve)
Peroxisome proliferator-activated receptor delta (Homo sapiens), sequence (Q03181 whole entry, looked up): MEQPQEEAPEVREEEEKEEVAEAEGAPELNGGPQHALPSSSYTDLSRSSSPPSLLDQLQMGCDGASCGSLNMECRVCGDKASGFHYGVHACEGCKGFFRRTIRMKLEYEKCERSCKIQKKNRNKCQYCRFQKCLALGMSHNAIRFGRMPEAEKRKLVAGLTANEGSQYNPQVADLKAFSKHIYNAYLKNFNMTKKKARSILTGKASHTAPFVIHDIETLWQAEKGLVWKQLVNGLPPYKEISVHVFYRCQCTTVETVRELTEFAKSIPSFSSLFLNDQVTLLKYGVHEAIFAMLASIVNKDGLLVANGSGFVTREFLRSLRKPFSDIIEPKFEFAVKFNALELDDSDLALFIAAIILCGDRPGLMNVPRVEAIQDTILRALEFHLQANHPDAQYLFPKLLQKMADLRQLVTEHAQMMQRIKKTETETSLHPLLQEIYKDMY
Summary of the method: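 A PPARd-bla HEK293H line with beta-lactamase under an Upstream Activator Sequence is treated with compounds at 37 C. Substrate loading for 2 h at room temperature precedes the fluorescence measurement.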

[13] = qHTS assay to identify small molecule antagonists of the peroxisome proliferator-activated receptor delta (PPARd) signaling pathway - cell viability counter screen (AID 743213); further: nearly all actives have a fitted effect of over 50% in size
Summary of the method: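 PPARd-bla HEK293H cells were treated with compounds plus agonist L165041 (300 nM final) for 17 h at 37 C. Viability was then read in the same wells by CellTiter-Glo luminescence after 30 min at room temperature.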

[14] = target: Peroxisome proliferator-activated receptor delta (Homo sapiens) (UniProt Q03181); experiment: qHTS assay to identify small molecule antagonists of the peroxisome proliferator-activated receptor delta (PPARd) signaling pathway (AID 743215; active means well fitted inhibition curve with a large enough effect in the signal ratio in the repeat runs, not every such curve was filed as active; the % refers to the signal ratio;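 further: cells stimulated with agonist L165041 at 300 nM final during compound exposure; series mostly up to about 62 µM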)
Summary of the method: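 HEK293H UAS-bla, PPARd; agonist L165041 300 nM final with cpd in DMSO; 37 C 17 h; FRET substrate, RT 2 h; fluorescence intensity.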

[15] = target: Bile acid receptor (Homo sapiens) (UniProt Q96RI1); experiment: qHTS assay to identify small molecule antagonists of the farnesoid-X-receptor (FXR) signaling pathway (AID 743217; active means well fitted inhibition curve with a large enough effect in the signal ratio in the repeat runs, not every such curve was filed as active; the % refers to the signal ratio)
Bile acid receptor (Homo sapiens), sequence (Q96RI1 whole entry, looked up): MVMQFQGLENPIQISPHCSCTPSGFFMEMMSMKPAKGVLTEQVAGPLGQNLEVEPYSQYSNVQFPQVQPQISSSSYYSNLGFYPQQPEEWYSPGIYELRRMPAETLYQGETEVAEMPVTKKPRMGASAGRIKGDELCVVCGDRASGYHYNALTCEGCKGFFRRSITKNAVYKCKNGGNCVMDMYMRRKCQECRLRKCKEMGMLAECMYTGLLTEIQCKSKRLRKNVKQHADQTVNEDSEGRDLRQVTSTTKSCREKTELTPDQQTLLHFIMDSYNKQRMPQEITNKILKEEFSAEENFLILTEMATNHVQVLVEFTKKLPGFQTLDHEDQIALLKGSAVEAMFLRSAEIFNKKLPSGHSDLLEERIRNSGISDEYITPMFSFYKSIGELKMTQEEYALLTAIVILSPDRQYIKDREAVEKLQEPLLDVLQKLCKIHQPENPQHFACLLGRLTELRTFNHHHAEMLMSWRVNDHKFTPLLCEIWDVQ
Summary of the method: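 GeneBLAzer FXR-UAS-bla HEK 293T, CDCA-stimulated (50 uM final). Compound treatment 16 h, 37 °C. Detection: beta-lactamase cleavage of B/G FRET substrate, fluorescence.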

[16] = qHTS assay to identify small molecule agonists of the farnesoid-X-receptor (FXR) signaling pathway - cell viability counter screen (AID 743218); further: nearly all actives have a fitted effect of over 45% in size
Summary of the method: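 Parallel cytotoxicity test: compound-treated (16 h, 37 C) HEK 293T FXR-bla reporter cells were lysed with CellTiter-Glo and luminescence recorded.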

[17] = target: Bile acid receptor (Homo sapiens) (UniProt Q96RI1); experiment: qHTS assay to identify small molecule agonists of the farnesoid-X-receptor (FXR) signaling pathway (AID 743220; active means well fitted activation curve with a large enough effect in the signal ratio in the repeat runs, not every such curve was filed as active; the % refers to the signal ratio)
Summary of the method: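 Beta-lactamase reporter under UAS control in GeneBLAzer FXR HEK 293T cells (5000/well) measured with LiveBLAzer FRET substrate after 2 h at room temperature. Compound exposure lasted 16 h at 37C.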

[18] = qHTS assay to identify small molecule antagonists of the farnesoid-X-receptor (FXR) signaling pathway - cell viability counter screen (AID 743221; active means well fitted cell-killing curve with a large enough effect in the repeat runs, not every such curve was filed as active; further: nearly all actives have a fitted effect of over 50% in size)
Summary of the method: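 GeneBLAzer FXR-UAS-bla HEK 293T cells, compound plus chenodeoxycholic acid (50 uM final), 16 h at 37 C. CellTiter-Glo added to the same wells after the beta-lactamase read; luminescence read after 30 min at room temperature as viability.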

[19] = target: Vitamin D3 receptor (Homo sapiens) (UniProt P11473); experiment: qHTS assay to identify small molecule agonists of the vitamin D receptor (VDR) signaling pathway (AID 743222; calls by dose curve)
Vitamin D3 receptor (Homo sapiens), sequence (P11473 whole entry, looked up): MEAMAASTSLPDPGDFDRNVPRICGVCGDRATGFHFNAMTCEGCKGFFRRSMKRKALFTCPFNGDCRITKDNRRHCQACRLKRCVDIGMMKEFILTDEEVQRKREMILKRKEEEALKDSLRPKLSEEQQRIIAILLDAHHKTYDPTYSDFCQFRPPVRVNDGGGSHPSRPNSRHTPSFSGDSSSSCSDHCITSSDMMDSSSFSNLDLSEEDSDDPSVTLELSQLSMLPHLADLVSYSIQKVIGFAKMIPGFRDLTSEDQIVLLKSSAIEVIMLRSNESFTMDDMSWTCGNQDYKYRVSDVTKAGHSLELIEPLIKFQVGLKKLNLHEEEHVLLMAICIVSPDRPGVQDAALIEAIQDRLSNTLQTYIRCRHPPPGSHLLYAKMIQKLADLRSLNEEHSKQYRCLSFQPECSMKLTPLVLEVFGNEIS
Summary of the method: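 In VDR-bla cells, compound-induced beta-lactamase expression is quantified by FRET substrate fluorescence. Treatment lasts 16 h at 37C; substrate develops 2 h at room temperature.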

[20] = target: Vitamin D3 receptor (Homo sapiens) (UniProt P11473); experiment: qHTS assay to identify small molecule antagonists of the vitamin D receptor (VDR) signaling pathway (AID 743223; active means well fitted inhibition curve with a large enough effect in the signal ratio in the repeat runs, not every such curve was filed as active; the % refers to the signal ratio)
Summary of the method: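 VDR-bla cells were treated with compound plus 3 nM final 1alpha,25-dihydroxyvitamin D3 for 16 h at 37C. Beta-lactamase reporter read by B/G FRET substrate fluorescence after 2 h at room temperature. qHTS format.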

Measured: Potency

O=c1[nH]cnc2c1ncn2[C@@H]1O[C@H](CO)[C@@H](O)[C@H]1O
inactive: all assays above

CCC(=O)O[C@]1(C(=O)SCF)[C@H](C)C[C@H]2[C@@H]3C[C@H](F)C4=CC(=O)C=C[C@]4(C)[C@@]3(F)[C@@H](O)C[C@@]21C
not listed: [12] | [13] | [15] | [17] | [20]
inactive: all other assays above

CN1CCN(c2c(F)cc3c(=O)c(C(=O)O)cn(CCF)c3c2F)CC1
not listed: [12] | [15] | [17]
inactive: all other assays above

Cc1cc2nc(N)sc2cc1C
active: [2] 6.17 µM
not listed: [12] | [13] | [14] | [16]
inactive: all other assays above

CC1=C(O)C(=O)OC1C (centres undefined)
not listed: [12]
inactive: all other assays above

COc1cc(C)ccc1C(C)C
inactive: all assays above

Nc1cccc(S(=O)(=O)O)c1
not listed: [12] | [15] | [16] | [17] | [20]
inactive: all other assays above

C[C@@H](N)C(=O)O
not listed: [10] | [11] | [14] | [15] | [17] | [19]
inactive: all other assays above

CC(C)O
not listed: [9] | [10] | [11] | [13] | [14]
inactive: all other assays above

NC/C=C/C(=O)O
not listed: [8] | [15] | [17]
inactive: all other assays above

CC(C)(C)c1cccc(O)c1
not listed: [10] | [15] | [16] | [17] | [19]
inactive: all other assays above

CC(C)S
not listed: [7] | [15] | [17] | [20]
inactive: all other assays above

CC(C)OC(C)C
not listed: [7] | [8] | [15] | [17]
inactive: all other assays above

O=C1C=CC(=O)O1
not listed: [8]
inactive: all other assays above

Clc1cccc(-c2cc(Cl)cc(Cl)c2)c1
not listed: [10] | [12] | [14] | [15] | [16] | [17]
inactive: all other assays above

Cc1c(C(=O)NCCO)[n+](=O)c2ccccc2n1[O-]
not listed: [11] | [12] | [15] | [17]
inactive: all other assays above
